Each structure is given as a SMILES string. The campaign covered roughly 360,000 compounds. About 3,600 (1%) were called active. The sample holds actives, similar compounds and a random draw of the others, so the mix is not that of the screen. A number with no mark means an inactive call.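 Rule for the calls: active = compounds whose plate-normalised and pattern-corrected inhibition of the luciferase reporter signal at the single screening dose is 50% or more; inactive = the rest.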

The assay is described as follows: TROY pathway blockers in reporter cells – Q293 LMP1-TROYcd cells, NF-kB luciferase, uHTS, primary screen (AID 1347056). The following applies: 4 h, at 10 µM, stronger effect = higher value.
Consider `COc1ccc2c(c1)C(SCC(=O)NCc1ccccc1)CC(C)(C)O2` (stereo not given), for which the inhibition is -9.24%.

`O=C(CNC(=O)OCc1ccccc1)Oc1cc2oc(=O)cc(-c3ccccc3)c2cc1Cl`: the inhibition is 50.4% (active).

With `CCOC(=O)N1CCN(CC(=O)c2ccc3c(c2)CCN3)CC1`, the inhibition was 2.97%.

Consider `COc1ccc(/C=C2/SC(=O)N(CCCCCC(=O)Nc3ccccc3C(=O)O)C2=S)cc1`, for which the inhibition is 62.8% (active).

As for `COc1ccc(CN(C)C(=S)Nc2ccc(Cl)cc2Cl)cc1`, the inhibition was -7.98%.

Consider `N#CC1=C(N)Oc2cc(N)ccc2C1c1ccccc1` (stereo not given), for which the inhibition is 13.9%.

On to `O=c1cc(O)c(-c2cccc(C(F)(F)F)c2)c(Cl)[nH]1`, for which the inhibition was -14.8%.

Turning to `COc1ccc(C)cc1S(=O)(=O)NCCc1ccccc1`, the inhibition is 10.5%.

On to `Cc1ccc(SC(CC(=O)c2ccc(C(C)(C)C)cc2)C(=O)O)cc1` (stereo not given), for which the inhibition was 14.6%.

For the compound `O=C(CN1C(=O)/C(=C/c2ccccc2F)Sc2ccccc21)NCc1cccnc1`, the inhibition was 44.7%.

Take `CC(C)=CCCC1(C)C=Cc2c(ccc3c2[nH]c2cc(O)c(C)cc23)O1` (stereo not given): the inhibition is 56.8% (active).

With `COc1cccc(OCc2cc(/C=N/NC(=O)c3nc(Cl)c(Cl)c(N)c3Cl)ccc2OC)c1`, the inhibition was 11.1%.

As to `COc1ccc(CNC(=O)CN2C(=O)c3ccccc3S2(=O)=O)cc1`, the inhibition was 9.08%.

Consider `N/C(=N\OC(=O)CCC1CCCCC1)c1ccccn1`, for which the inhibition was -40.4%.

Take `Cc1cc(N)n(-c2ccc(S(=O)(=O)N3CCCC3)cc2[N+](=O)[O-])n1`: the inhibition is 1.51%.

For `OC[C@@H]1CN(Cc2ccncc2)C[C@H](n2cnc3c(N4CCN(c5ccccc5)CC4)ncnc32)O1`, the inhibition is 37.7%.

Turning to `COc1cccc(-c2cc3nc4c(c(N5CCC6(CC5)OCCO6)n3n2)CCCC4)c1`, the inhibition is 7.88%.

As to `N#Cc1ccc(C(=O)Nc2nc(-c3cccs3)c(C(=O)C(F)(F)F)s2)cc1`, the inhibition was 53.3% (active).

Turning to `O=C(N[C@@H](Cc1c[nH]c2ccccc12)C(=O)O)OCC1c2ccccc2-c2ccccc21`, the inhibition is -9.94%.

`COC(=O)c1sccc1NC(=O)CSc1ccccc1NS(=O)(=O)c1cc(Cl)ccc1Cl`: the inhibition is 51.4% (active).

For `O=C1c2ccccc2C(=O)N1CCC(c1ccccc1)c1ccco1` (stereo not given), the inhibition is -65.2%.

For the compound `CCOC(=O)C(=Cc1ccccc1)C(=O)c1ccccc1`, the inhibition was 55% (active).

Consider `COc1ccc(CNC(=O)CN(c2ccc(OC)c(Cl)c2)S(=O)(=O)c2ccc(C)cc2)cc1`, for which the inhibition was -0.8%.

For `Cc1ccsc1C(=O)OCC(=O)NCCc1ccccc1`, the inhibition was -56.3%.

Take `CCN1CCCC1CNC(=O)c1cc2cc(OC)c(OC)cc2[nH]1` (stereo not given): the inhibition is -3.54%.

For `COc1ccc(/C=N/Nc2ncnc3sc4c(c23)CCCC4)cc1O`, the inhibition was 82.7% (active).

Regarding `Cc1ccc(Cc2c(-c3ccc(C)cc3)nc3c4ccccc4ccn23)cc1`, the inhibition is 54.4% (active).

As to `COc1ccc(N(CC(=O)Nc2cc(OC)cc(OC)c2)S(=O)(=O)c2c(C)n[nH]c2C)cc1`, the inhibition was -9.7%.

For `c1ccc(CN2CCC(N=C3NN=C(c4ccc5c(c4)OCCO5)CS3)CC2)cc1`, the inhibition is 77.6% (active).

As to `CCOc1ccc(C2c3[nH]c4ccccc4c3CCN2Cc2cccn2-c2ncccn2)cc1` (stereo not given), the inhibition was 47.5%.

Regarding `COc1ccc(CNS(=O)(=O)c2ccc(-c3cnc(C4CC4)o3)cc2)cc1`, the inhibition was 26%.

As for `Cc1ccccc1NC(=O)C(C)c1ccc(-c2ccccc2)c(F)c1` (stereo not given), the inhibition is -1.18%.

As to `CCCn1c(C(Cc2ccccc2)NC(=O)COC)nc2ccccc21` (stereo not given), the inhibition is -16.1%.

Consider `Cc1cccc(C(=O)OC(C)CN2CCCC2)c1` (stereo not given), for which the inhibition was 17.2%.

Turning to `Fc1ccc2[nH]c3c(N4CCSCC4)ncnc3c2c1`, the inhibition is 59.8% (active).

With `Cc1cc(C)cc(NC(=S)NCCc2c[nH]c3ccccc23)c1`, the inhibition is 1.03%.

As for `OC[C@@H]1CN(Cc2ccc(F)cc2)C[C@H](n2cnc3c(NC4CCCC4)ncnc32)O1`, the inhibition was -11.8%.

For `Cc1cccc(-c2nnc(SCC(=O)O)n2Cc2ccccc2)c1`, the inhibition was -6.32%.

`COCCCNC(=O)C1CCC(CNS(=O)(=O)c2ccc(OC)cc2)CC1` (stereo not given): the inhibition was -8.61%.

As to `Cn1c(-c2ccc(F)cc2)cc2onc(-c3ccccc3Cl)c2c1=O`, the inhibition was 6.78%.

For `CCOC(=O)[C@]12CCC=C1N(Cc1ccco1)C(=O)[C@H](CC(=O)N1CCSCC1)C2`, the inhibition is -1.7%.

As for `CC12CCC(=O)C=C1CCC1C2C(O)CC2(C)C1CCC2(O)C(O)CO` (stereo not given), the inhibition is 1.9%.

As to `COc1ccc(NC(=O)CCCNC(=O)Cn2cnc3sc4c(c3c2=O)CCCC4)cc1OC`, the inhibition was -6.14%.

Regarding `Cc1ccc(OCCCC(=O)NC(C)c2ccccc2)c(C)c1` (stereo not given), the inhibition was -19.3%.

Regarding `Clc1nc(NC2CCCC2)nc(N2CCOCC2)n1`, the inhibition is 9.54%.

Take `Cc1cccc(NC(=O)c2nc(S(=O)(=O)Cc3ccccc3)ncc2Cl)c1`: the inhibition was 77.9% (active).

Consider `CCN(CC)C(=O)c1sc2nc(-c3ccccc3)ccc2c1N`, for which the inhibition was 69.8% (active).

Turning to `C=CCc1c(C)nc2cc(-c3ccccc3)[nH]n2c1=O`, the inhibition is -9.98%.

Turning to `Cn1c(-c2ccc(C(F)(F)F)cc2)cc2onc(-c3ccccc3)c2c1=O`, the inhibition was 69.6% (active).

For `O=C(Nc1cc(S(=O)(=O)N2CCOCC2)ccc1OCC(F)(F)F)c1ccc(N2CCCC2=O)cc1`, the inhibition is 1.27%.

Take `O=C(CN1CCOCC1)Nc1c(Cl)cc(Cl)cc1Cl`: the inhibition was -5.43%.

`CCc1ccc(NC(=O)C(C)OC(=O)/C=C/c2cccc([N+](=O)[O-])c2)cc1` (stereo not given): the inhibition is 7.86%.

Take `O=C1N[C@H](Cc2c[nH]c3ccccc23)COC(=O)[C@H](Cc2ccc(F)cc2)C/C=C\C[C@H]1CC(=O)N(CCO)Cc1ccccc1`: the inhibition was 19%.

Turning to `O=C(C1CCC(=O)N(C2CC2)C1)N1CCN(c2ccc(Cl)cc2)CC1` (stereo not given), the inhibition is -7.66%.

As for `O=C(NCCCN1CCN(Cc2ccccc2)CC1)C1CCN(S(=O)(=O)N2CCCC2)CC1`, the inhibition was -13%.

As for `COc1ccc(NC(=O)CCCN2C(=O)C(c3ccccc3)Oc3cccnc32)cc1` (stereo not given), the inhibition is -2.33%.

On to `Cc1ccc(-c2nc3ccc(Cl)cn3c2Cc2ccccc2)cc1`, for which the inhibition was -69.6%.

With `CCCNC(=O)c1ccccc1NC(=O)CSCc1ccc(OC)cc1`, the inhibition was -1.25%.

On to `Cc1ccccc1CSc1nnc(-c2ccccc2)c(=O)[nH]1`, for which the inhibition is -16.6%.

Regarding `CN1C(=O)CC(c2ccccc2)C1=O` (stereo not given), the inhibition was 0.86%.

On to `OCC[C@H]1C[C@H](O)[C@@H](O)[C@]2(CCCCO2)O1`, for which the inhibition is -23.7%.

Turning to `c1ccc(COc2nsnc2N2CCOCC2)cc1`, the inhibition is 11%.

As to `C[C@H](CO)N1C[C@H](C)[C@H](CN(C)C(=O)Nc2ccc3c(c2)OCO3)Oc2ncc(Br)cc2C1=O`, the inhibition was 6.4%.

For the compound `CN1CCCN(S(=O)(=O)c2ccc3c(c2)OCCO3)CC1`, the inhibition was -12.9%.

On to `CSc1ncnc2c1ncn2CCCNCC1CCCCC1`, for which the inhibition was 10.9%.

With `CCCCCc1nnc(NC(=O)c2ccc(=O)n(C)n2)s1`, the inhibition is -18.4%.

Consider `CC(C)c1ccccc1OCC(O)CN(CC(O)COc1cccc2ccccc12)C(C)C` (stereo not given), for which the inhibition is 65.6% (active).

With `COc1cc(C(=O)OCC(=O)N(CC(C)C)C2CCS(=O)(=O)C2)ccc1OCC(C)C` (stereo not given), the inhibition was 6.44%.

`COc1cc2c(cc1OC)C(=O)NCC(C)(C)O2`: the inhibition is 32.5%.

With `CCN(C(=O)CSc1nnc(-c2ccncc2)o1)c1ccccc1`, the inhibition is 2.98%.

Turning to `O=C1COc2ccc(C(=O)CSc3ccc(Br)cc3)cc2N1`, the inhibition was 6.67%.

Regarding `COc1cccc2c(C)c(C(=O)O)[nH]c12`, the inhibition is 74.3% (active).

Take `CN(C)S(=O)(=O)c1ccc2oc(SCC(=O)Nc3ccccc3F)nc2c1`: the inhibition was -36.4%.

Take `Cc1nnc(SC(C(=O)Nc2cc(Cl)cc(Cl)c2)c2ccccc2)[nH]c1=O` (stereo not given): the inhibition was 54.4% (active).

With `C/C(=C\c1ccccc1)C1NC(=O)c2c(sc3c2CCCC3)N1` (stereo not given), the inhibition was 67.6% (active).

Take `Nc1ccc(-n2nncc2-c2ccco2)cc1`: the inhibition was -12.6%.

On to `CCOc1cccc(/C=C/c2ccc3ccccc3n2)c1OC(C)=O`, for which the inhibition is 33.9%.

With `COc1ccc(-c2c(C)cc3oc(=O)cc(-c4ccccc4)c3c2C)cc1OC`, the inhibition is 1.76%.

`O=C(/C=C/c1ccc(Cl)c([N+](=O)[O-])c1)c1ccc(O)cc1`: the inhibition is 55.6% (active).

Consider `O=C(Nc1ncccc1O)c1ccc(S(=O)(=O)N2CCCCCC2)cc1`, for which the inhibition was -10.3%.

In the case of `O=C(Nc1ccccc1Cl)c1ccccc1S(=O)(=O)c1ccccc1[N+](=O)[O-]`, the inhibition is -26.1%.

With `CCCNC(=O)c1cc(C2CCCCN2S(=O)(=O)c2ccc(C#N)cc2)on1` (stereo not given), the inhibition is -10.6%.

As to `O=C(Cc1ccccc1)N1CCN(S(=O)(=O)c2ccc([N+](=O)[O-])cc2)CC1`, the inhibition is -0.47%.

For the compound `O=C(COC(=O)c1ccc(Cl)nc1)NCc1ccc2c(c1)OCO2`, the inhibition was -7.63%.

`Cc1csc(NC(=O)CSc2nc(=O)cc(N)n2-c2ccc(F)cc2)n1`: the inhibition was -68.1%.

Turning to `N#Cc1c(NC(=O)CCCN2C(=O)c3ccccc3C2=O)oc(-c2ccccc2)c1-c1ccccc1`, the inhibition is -11.3%.

For `O=C(COC(=O)c1ccccn1)NNC(=O)c1ccc([N+](=O)[O-])cc1`, the inhibition was -4.92%.

Consider `Cc1cc(=O)oc2c(C)c(OCC(=O)NCCc3ccc(S(N)(=O)=O)cc3)ccc12`, for which the inhibition was -2.4%.

Turning to `C=C(C)C1CC=C(C)/C(=N/NC(=O)CCCNc2cccc(C)c2)C1` (stereo not given), the inhibition was 5.76%.

Turning to `Cc1cc(Cl)c(S(=O)(=O)NCC2CCCO2)cc1OCC(N)=O` (stereo not given), the inhibition was -1.29%.
